ALDH1A1 inh: inhibitors of human aldehyde dehydrogenase 1A1 | P00352 | Purified ALDH1A1, NADH fluorescence, propionaldehyde substrate | Potency, µM (top dose mostly 75.3 µM), for the others: at the top dose activity, negative = inhibition, most hits filed as inhibitors | hit rate 7.3% among 220,000;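 also: potency is read from the fitted curve at half-maximal effect; plate controls were no enzyme wells and a reference inhibitor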
Target sequence (P00352 whole entry, looked up): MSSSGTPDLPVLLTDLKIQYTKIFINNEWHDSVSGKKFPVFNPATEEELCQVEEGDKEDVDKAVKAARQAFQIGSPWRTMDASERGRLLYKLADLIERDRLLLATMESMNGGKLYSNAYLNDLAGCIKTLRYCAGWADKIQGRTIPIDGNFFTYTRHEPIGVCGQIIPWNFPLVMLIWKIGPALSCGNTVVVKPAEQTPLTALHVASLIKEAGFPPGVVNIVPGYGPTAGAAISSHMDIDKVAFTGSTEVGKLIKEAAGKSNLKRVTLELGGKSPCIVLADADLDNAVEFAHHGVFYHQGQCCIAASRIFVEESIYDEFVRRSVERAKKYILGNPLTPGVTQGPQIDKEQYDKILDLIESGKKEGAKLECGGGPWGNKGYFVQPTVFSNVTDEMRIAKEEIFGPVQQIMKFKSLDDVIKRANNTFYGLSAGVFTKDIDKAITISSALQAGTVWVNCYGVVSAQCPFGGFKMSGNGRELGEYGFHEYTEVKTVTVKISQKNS
PNC inhibitor: inhibitors of perinucleolar compartment assembly; PC3M PTB-GFP, PNC prevalence imaging, 16 h; active compounds read low; activity change (PNC), negative = inhibition, % at 10 µM; hit rate 3.1% among 140,000;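 active = readout at or below -70, meaning at least 70% loss of cells showing the perinucleolar compartment, a nuclear body marking cancer cells; inconclusive = readout between -30 and a set limit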;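 also: plate controls were DMSO wells for no effect and camptothecin positive control wells for full effect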
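PC3M cells stably expressing PTB-GFP, 750–1000 cells/well, treated 16 h at 37 °C with compound (23 nl of library stock), in duplicate. After paraformaldehyde fixation and Hoechst stain, imaged at 20x; PNC prevalence scored by image analysis.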
NPSR antag: blocks cAMP signaling of the human neuropeptide S receptor | Q6W5P4 | Potency, µM (titrated, usually from 38.3 µM), inactives show at the top dose activity change, negative = inhibition, most hits filed as inhibitors | CHO-NPSR cells, cAMP TR-FRET, antagonist mode | hit rate 1% among 220,000; active = well fitted curve in the direction sought with a large enough effect; inconclusive = small, poorly fitted or top-dose-only effect, or another doubt; inactive = no such curve, though single readings can be large; an effect the other way counts as inactive or inconclusive; also: potency is read from the fitted curve at half-maximal effect; nearly all actives have a fitted effect of over 50% in size
HPGD inh: blocks human HPGD enzyme activity. purified HPGD, NADH fluorescence kinetic, PGE2 substrate. AID 894. hit rate 4.3% among 150,000. Potency, µM, inactives show at the highest dose activity change, negative = inhibition, most hits filed as inhibitors; also: potency is read from the fitted curve at half-maximal effect
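20 nM HPGD preincubated 15 min at room temperature with compound in 50 mM Tris-HCl pH 8, 0.01% Tween 20. Started with 1 mM NAD+ and 30 uM prostaglandin E2; NADH fluorescence (360/450 nm) read 5 times over 30-s intervals, last minus first.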
IMPase Li cell: membrane-permeable IMPase blocker, potentiated with lithium | AID 1457 | hit rate 0.35% among 210,000 | CHO-M1 cells, IP1 TR-FRET (IP-One), carbachol + lithium | Potency, µM (top dose mostly 59.4 µM), inactives show at the highest dose activity, negative = IMPase inhibition, most hits filed as inhibitors; active = well fitted curve in the direction sought with a large enough effect; inconclusive = small, poorly fitted or top-dose-only effect, or another doubt; inactive = no such curve, though single readings can be large; an effect the other way counts as inactive or inconclusive;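 also: IP1 builds up when IMPase is blocked and the TR-FRET signal falls; potency is read from the fitted curve at half-maximal effect; plate controls were basal vehicle for no effect and high inhibitor control for full effect; nearly all actives have a fitted effect of over 50% in size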
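CHO cells stably expressing M1 receptor (2000/well, cultured 16–30 h) treated 30 min at 37C with compound plus low lithium. Cytosolic IP1 by TR-FRET (665/620 ratio and 620 channel) after 10 min lysis; AC50 by Hill fit.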
IMPase cell inh: IMPase inhibition in cells; P97697; CHO-M1 cells, IP1 accumulation, HTRF TR-FRET ratio; inhibition (IP1 accumulation), % at 46.1 µM; 120,000 tested, under 10 active; AID 901; active = well fitted curve in the direction sought with a large enough effect in the signal ratio, not every such curve was filed as active; inconclusive = small, poorly fitted or top-dose-only effect, or a change in a side signal; inactive = no such curve, though single readings can be large or run the other way; the % refers to the signal ratio;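 also: cells stimulated with carbachol in lithium chloride buffer; plate controls were DMSO basal wells for no effect and reference inhibitor wells for full effect; higher means more IMPase inhibition seen as more IP1 and lower FRET ratio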
Target sequence (P97697 whole entry, looked up): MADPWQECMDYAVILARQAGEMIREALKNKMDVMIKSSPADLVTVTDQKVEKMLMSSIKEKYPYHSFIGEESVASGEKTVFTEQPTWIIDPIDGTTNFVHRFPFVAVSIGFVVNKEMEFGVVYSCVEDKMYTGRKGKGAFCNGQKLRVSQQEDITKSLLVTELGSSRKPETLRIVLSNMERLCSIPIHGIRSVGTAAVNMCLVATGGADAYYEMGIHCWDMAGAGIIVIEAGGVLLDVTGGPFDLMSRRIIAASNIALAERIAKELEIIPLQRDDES
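Measured: the HTRF emission ratio (665/620 nm) plus the 620 nm donor channel, each fitted to the Hill equation to give AC50. Cells were CHO-M1 given compounds up to 46 uM and a 30 min carbachol stimulation at 37C.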
Active calls of the source: *; ? = inconclusive; / = no result shown; ! = repeats disagree; [ ] = remark or other dose. Sampled rows, rich in hits. Any-hit rate of the full collection: about 11%. Unless noted, calls follow the shape of the dose curve; as a rule, active = well fitted inhibition curve with a large enough effect (not every such curve was filed as active); inconclusive = small, poorly fitted or top-dose-only effect, or another doubt; inactive = no such curve, though single readings can be large or run the other way. Unless noted, % is scaled to controls: 0 for no effect and ±100 for the full control effect.

SMILES	ALDH1A1 inh	PNC inhibitor	NPSR antag	HPGD inh	IMPase Li cell	IMPase cell inh
CCOc1ccc2nc(NC(=O)CSc3nnnn3C3CCCCC3)sc2c1	8.9µM*	29	-22%[46.1 µM]	-28%	34%[38.3 µM]	18
O=C1c2cccnc2C(Nc2ccc(S(=O)(=O)N3CCCCC3)cc2)N1Cc1ccccc1 (configuration not stated)	-12%	13	-11%[46.1 µM]	-8%	5%[38.3 µM]	0
O=C1NC2c3ccccc3C(=O)N2c2c1cnn2-c1ccccc1 (configuration not stated)	?	-100*	-2%[46.1 µM]	-20%	9%	-13
COc1ccc(NC(=O)CSc2nnnn2C)c([N+](=O)[O-])c1	28µM*	/	5%	/	15%	/
COc1ccc(C2CC(=O)c3cnc(N4CCN(Cc5ccccc5)CC4)nc3C2)cc1 (configuration not stated)	?	-19	-16%[46.1 µM]	?	34%[38.3 µM]	-1[1.84 µM]
O=[N+]([O-])c1nn(-c2ccc3c(c2)OCCO3)n(O)c1=NC1CCCCCC1	14µM*	13	-18%[46.1 µM]	-4%	30%[38.3 µM]	-3
COc1ccc(-c2ccc(Nc3ccc(C(=O)N4CCOCC4)cc3)nn2)cc1OC	0%	-2	-17%[46.1 µM]	18µM*	4%	18
CC1CCCCN1C(=O)C1CC(c2ccc(F)cc2)=NO1 (configuration not stated)	0.32µM*	?	-10%[46.1 µM]	/	/	0
O=C(NCCCN1CCOCC1)C(=O)NCc1ccc(Cl)cc1	8%	/	1%	/	5%	/
COc1ccc(CCN2C(=O)C3C4C=CC(C3C2=O)C2C(=O)N(CCc3ccc(OC)c(OC)c3)C(=O)C42)cc1OC (configuration not stated)	-12%	-15	-14%[46.1 µM]	-16%	-38%[38.3 µM]	8
O=c1c2ccccc2nc(COc2ccccc2)n1/N=C/c1cc([N+](=O)[O-])ccc1O	?	76	-2%	-27%	14%	5
COc1ccc(-n2nnc3c(SCC(=O)OCc4ccccc4)ncnc32)cc1	-1%	-2	0%[46.1 µM]	-2%	-4%[38.3 µM]	-1
CC(C)c1ccc(NC(=O)CSc2n[nH]c(=O)n2-c2ccc3c(c2)OCCO3)cc1	11µM*	/	-4%	/	/	/
Cc1nn(-c2cccc(C(F)(F)F)c2)c(Cl)c1/C=N/Nc1cccc(C(=O)O)c1	-5%	-19	-35%	-27%	-3%	/
CC(C)CCN(C(=O)CNC(=O)c1cccs1)C(C(=O)NC1CCCCC1)c1cccnc1 (configuration not stated)	/	/	-2%	/	/	/
CC(C)Oc1cccc(C(=O)NC(=S)Nc2cccc(NC(=O)c3ccccc3Cl)c2)c1	11µM*	0	-35%	-10%	1%	/
COC(=O)c1sc2cc(=O)n(-c3cccc(C(F)(F)F)c3)nc2c1O	3%	/	10µM*	/	33%	/
COc1ccc(-c2ccc(SCC(=O)N3CCOCC3)nn2)cc1OC	-2%	-19	?	-21%	14%[38.3 µM]	8
COc1ccc(C(=O)c2c[nH]c(C(=O)N=CN(C)C)c2)cc1	2%	/	-9%	/	0%	/
CC(=O)O[C@@H]1[C@@]2(C)O[C@H]2CC[C@]23O[C@H]2[C@H](OC3=O)C2=C(C)C(=O)O[C@@]21O	28µM*	46	15%	1%	-7%	/
O=C(O)C(=O)/C(=C\c1ccccc1)c1ccc2ccccc2n1	?	-14	-10%[46.1 µM]	?	13%[38.3 µM]	-3
O=C(COc1ccc(/C=C\[N+](=O)[O-])cc1)N1CCOCC1	14µM*	/	13%	/	18%	/
CCn1cc(C(=O)NCc2cccc(F)c2)c(=O)c2cc(F)c(N3CCN(C(=O)c4ccco4)CC3)cc21	?	43	10µM*	?	43%[38.3 µM]	2
O=C(/C=C/c1ccc(S(=O)(=O)N2CCOCC2)cc1)NCc1ccc(Cl)cc1	12%	32	-22%	-7%	10%	/
O=C(CSc1nc(-c2cccs2)cc(C(F)(F)F)n1)Nc1cc(OCC(F)(F)F)cc([N+](=O)[O-])c1	3%	-90*	-32%	0%	-3%	/
SMILES	ALDH1A1 inh	PNC inhibitor	NPSR antag	HPGD inh	IMPase Li cell	IMPase cell inh
C/C(Cl)=C/CSc1nc2c(c(=O)[nH]c(=O)n2C)n1C(C)C	?	24	-24%[46.1 µM]	-12%	9%[38.3 µM]	-2
CCOc1nonc1C(=N)/C(C(C)=O)=C(\C)O	9%	-24	-3%[46.1 µM]	-12%	-2%[38.3 µM]	6
COCCCn1cnnc1SCC(=O)Nc1ccc(S(=O)(=O)N2CCCC2)cc1	11µM*	33	-9%[46.1 µM]	-7%	17%[38.3 µM]	17
CCOc1ccc(NC(=O)CSc2nc3cccnc3n2CC)cc1	-3%	15	-2%[46.1 µM]	-2%	2%[38.3 µM]	-1
COc1cccc(C(=O)Nc2sc3c(c2C#N)CCN(C(C)=O)C3)c1	8.9µM*	/	15%	/	3%	/
CC(=O)OCc1c(COC(C)=O)[n+](=O)c2ccccc2n1[O-]	6%	?	-5%[46.1 µM]	-1%	15%[38.3 µM]	2
Cc1ccc(S(=O)(=O)Nc2ccc(C(OC(=O)c3ccccc3[N+](=O)[O-])(C(F)(F)F)C(F)(F)F)cc2)cc1	?	-108*	?	-25%	17%	/
CCN(CC)S(=O)(=O)c1cc(NS(=O)(=O)c2c(Cl)cccc2Cl)ccc1C	?	5	-5%	8%	21%	/
c1ccc(-c2nn3c(C4CCCCC4)nnc3s2)nc1	?	23	-25%[46.1 µM]	-24%	2%[38.3 µM]	-2
O=c1cc(-c2ccccc2Cl)oc2c(NS(=O)(=O)c3cc(Cl)cc(Cl)c3O)ccc(O)c12	10µM*	38	-35%	4.5µM*	12%	/
CCCOc1ccc(/C(O)=C2\C(=O)C(=O)N(CCCOC)C23C(=O)N(C)c2ccccc23)cc1 (configuration not stated)	-7%	-106*	?	-15%	10µM*	?
COc1ccnc(N2CCN(c3ccc(Cl)cc3)CC2)c1C#N	13µM*	?	-16%[46.1 µM]	?	21%[38.3 µM]	9
COc1ccc(NS(=O)(=O)c2ccc(N/N=C/c3ccc(N4CCOCC4)cc3)c([N+](=O)[O-])c2)cc1	1%	23	3%	-7%	-7%	/
CN(C)c1ccc(C(=C2C=CC(=[N+](C)C)C=C2)c2ccc(N(C)C)cc2)cc1	-4%	/	/	0%	374%	/
O=C(CN1CCCC1)Nc1nnc(-c2cccs2)s1	0%	?	16%	?	-7%	/
CCO[C@@H]1OC(C(=O)NCc2ccccc2)=C[C@H](C(C)(C)C)[C@H]1CCCO	/	/	-11%	/	/	/
CN(c1ccc(OCC(=O)Nc2nc3ccccc3s2)cc1)S(=O)(=O)c1ccccc1	10%	18	-10%[46.1 µM]	/	/	6
CCN(CC)S(=O)(=O)c1ccc(NS(=O)(=O)c2ccc(OC)c([N+](=O)[O-])c2)cc1	?	76	0%	-5%	2%	/
Cc1csc2nc(CCNS(=O)(=O)c3cccs3)cn12	2%	10	-6%[46.1 µM]	-5%	6%[38.3 µM]	-2
CC(CCc1ccccc1)NC(=O)/C=C/c1ccc(F)cc1 (configuration not stated)	?	/	-35%	/	24%	/
CCCOc1ccc(/C=N/NC(=O)C(=O)Nc2ccccn2)cc1	-5%	1	12%	?	4%	/
Nc1ccccc1Sc1nc2ccccc2[nH]1	13µM*	/	-14%	/	25%	/
O=C(COC(=O)c1c[nH]c(=O)[nH]c1=O)Nc1ccccc1F	28µM*	/	27%	/	-3%	/

Screening data: PubChem BioAssay, National Center for Advancing Translational Sciences (NCATS)
